Shiga toxin inh: A qHTS for Small Molecule Inhibitors of Shiga Toxin; Vero cells, Shiga toxin protein synthesis inhibition reporter; inhibition, % at 38.7 µM; 290,000 compounds, 9.2% hits; in the data active means inhibition mostly above about 28%, no sharp cut-off; inactive means mostly below about 43%; further: 0% is about no effect
Cycloheximide cs: Cycloheximide Counterscreen for Small Molecule Inhibitors of Shiga Toxin. max response, %. AID 2314, 2010. 300,000 compounds, 12% hits. cell reporter, cycloheximide protein synthesis inhibition counterscreen; in the data active means max response mostly above about 13%, no sharp cut-off; inactive means mostly below about 14%; further: read at 38.3 µM for the half of the compounds with a filed dose; 0% is about no effect
Pf growth 96h: Primary qHTS for delayed death inhibitors of the malarial parasite plastid, 96 hour incubation; P. falciparum luciferase reporter growth, 96 h; 320,000 compounds, 6.9% hits; Potency, µM (highest dose often 28.7 µM), for inactives: at the highest dose activity change, negative = inhibition, most hits filed as inhibitors; AID 504834, 2011; further: potency means the concentration at half of the fitted maximal effect; on the % scale 0 is the no-effect control and ±100 the full control effect
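Compounds incubated with erythrocytes infected by luciferase-expressing P. falciparum (2% hematocrit, 0.05% parasitemia final) for 96 hours, 37 C in 5% CO2. Growth inhibition scored as decreased luciferase luminescence.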
Pf growth 48h: Primary qHTS for delayed death inhibitors of the malarial parasite plastid, 48 hour incubation. P. falciparum luciferase growth in erythrocytes, 48 h. Potency, µM (titrated, usually from 28.7 µM), inactives show at the highest dose activity change, negative = inhibition, actives largely listed as inhibitors. 310,000 compounds, 5.9% hits. AID 504832, 2011; further: potency means the concentration at half of the fitted maximal effect; on the % scale 0 is the no-effect control and ±100 the full control effect
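Luciferase-expressing P. falciparum in infected erythrocytes (2% hematocrit, 0.1% parasitemia final) in RPMI 1640/0.5% Albumax were exposed to compound for 48 hours at 37 C, 5% CO2; growth read as luminescence.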
Active calls of the source: *; ? = inconclusive; / = not tested or not shown; [ ] = remark or other dose. Shown are actives, neighbours in structure and some others; about 21% of the full set was active somewhere. Unless noted, the call rests on the fitted dose curve; in most records, active means well fitted inhibition curve with a large enough effect; inconclusive means small, poorly fitted or top-dose-only effect, or another doubt; inactive means no such curve, though single readings can be large or run the other way.

SMILES | Shiga toxin inh | Cycloheximide cs | Pf growth 96h | Pf growth 48h
CCC(C)c1ccc(NC(=O)COc2c(F)c(F)c(C(F)(F)F)c(F)c2F)cc1 (stereo unspecified) | 10 | -1 | 2.1µM* | 8%
Cc1ccc(C(=O)c2sc3nsc(C)c3c2N)cc1 | 155* | 86* | 202% | /
Cc1cc(NC(=O)C23CC4CC(C2)CC(n2cnc([N+](=O)[O-])n2)(C4)C3)no1 | -4 | 11 | 37% | 19%
CC(=O)c1cccc(OCc2cc(C(=O)N(C)CCc3cnn(C)c3)no2)c1 | -8 | 13 | ? | 4%
CN1CCN(CCCNC(=O)c2ccc3c(=O)n(CCc4ccccc4)c(=O)[nH]c3c2)CC1 | -2 | 1 | 33% | ?
CCSc1nc(C2CC2)cc(-c2cccs2)c1C#N | 10 | 16* | 2% | /
Cc1cc(OCc2nc(-c3ccc(NC(=O)c4cccnc4)cc3)no2)ccc1Cl | 10 | 0 | ? | ?
CCOc1cc(/C=C2\SC(=S)N(Nc3ccccc3)C2=O)ccc1O | 62* | 55* | -1% | 64%
C=CCn1c(C)cc(C(=O)COC(=O)C2CC(=O)N(Cc3ccccc3)C2)c1C (stereo unspecified) | 36 | 12* | 15% | 10%
CCOc1ccc(CN2CCCC(CO)(Cc3ccc(F)cc3)C2)cc1 (stereo unspecified) | -9 | -4 | ? | -20%
COCC(C)NC(=O)c1cc(-c2cccc(OC)c2)on1 (stereo unspecified) | 81* | 28* | ? | 174%
CCOC(=O)c1nnsc1-c1ccc(-c2snnc2C(=O)OCC)cc1 | -5 | -8 | 6% | 22%
CCCn1c(N)c(N(CCOC)C(=O)/C=C/c2cccc(Cl)c2)c(=O)[nH]c1=O | -9 | 8 | 16% | 13%
N=c1n(CC(=O)c2cccc([N+](=O)[O-])c2)c2ccccc2n1Cc1ccccc1 | 15 | 6 | 15% | ?
COc1cccc2cc(NC(=O)C3CCCCC3)c(=O)oc12 | 41 | 16* | 16% | 259%
N#CCCn1nc(-c2ccccc2)cc1Nc1ccccc1NC(=O)C(F)(F)F | -3 | -4 | ? | -15%
N#CCCn1nc(-c2ccc([N+](=O)[O-])cc2)cc1Nc1ccccc1NC(=O)C(F)(F)F | 3 | 7 | 10µM* | 10µM*
CCOC(=O)/C(C#N)=C(C)/C=C1\Sc2ccccc2N1CC | -6 | 13 | -10% | 5%
Cc1ccccc1C(=O)NCCNC(=O)c1cnccn1 | -13 | -5 | 0% | 25%
CSc1ccccc1OCc1cc(C(=O)NCCN2CCCc3ccccc32)no1 | 16 | 33* | 9% | ?
O=C(Nc1nc2ccccc2[nH]1)c1ccc(F)c(S(=O)(=O)N2CCOCC2)c1 | 44* | 50* | 92% | 71%
COc1ccc(N2CCN(C(=O)COc3ccc4ccccc4c3)CC2)cc1 | -5 | -1 | 9.3µM* | 4%
O=C(NCCCCCCNC(=O)c1cncc(O)c1)c1cncc(O)c1 | 3 | -5 | 2% | 81%
C/C(CC(=O)Nc1ccc(N(C)C)cc1)=N\NC(=O)c1ccc(C(C)(C)C)cc1 | -11 | 6 | 4.1µM* | -7%
C=CCn1c(Cc2cccs2)nnc1SCC(=O)c1ccc(F)cc1 | 29 | 15* | -33% | 1%
SMILES | Shiga toxin inh | Cycloheximide cs | Pf growth 96h | Pf growth 48h
CCOc1ccccc1Nc1nc(-c2sc(NC(=O)c3cccc(Cl)c3)nc2C)cs1 | 49 | 13 | 4.7µM* | 6.6µM*
O=C(CSc1ccc(-c2ccc(Br)cc2)nn1)NC1CCCC1 | -12 | 1 | 39% | ?
COc1cccc(NC(=O)CN(C)C(=O)CC(C)c2ccccc2)c1 (stereo unspecified) | -25 | 7 | ? | -2%
Cc1sc(N)c(C(=O)c2ccccc2)c1C | -8 | -3 | ? | -14%
CCOc1ccccc1C(=O)OCC(=O)Nc1ccc(OC(F)F)cc1 | 42 | 17* | / | 34%
CC(C)(C)OC(=O)NCCCCCNC(=O)c1[nH]cnc1C(=O)Nc1ccon1 | / | / | 5.2µM* | ?
COc1cc(C2Nc3cccc4cccc(c34)N2)ccc1OC(C)=O | -2 | -2 | / | 0%
N/C(=N\OC(=O)CCCCCN1C(=O)c2ccccc2C1=O)c1ccccc1 | 71* | 37* | 45% | 40%
Cc1cc(C(=O)CSc2nnc(-c3cccnc3)n2-c2ccccc2)c(C)n1CC1CCCO1 (stereo unspecified) | 97 | 23* | ? | /
O=C(CCCc1nc(-c2ccccc2)no1)N1CCOCC1 | 30 | 18* | 29%[5.75 µM] | 37%
Cc1cc(=O)[nH]c(SCC(=O)NCC2CCCCC2)c1C#N | -3 | -3 | 29% | 1%
CN(C)S(=O)(=O)c1cccc(-c2csc(N/N=C/c3ccco3)n2)c1 | 22 | 14* | -6% | ?
O=C1CCCc2[nH]c3cccc(/C(=C/c4ccccc4)c4ccccc4)c3c21 | 1 | -3 | 12µM* | -16%
Cc1ccc(C(C)C)c(OCCN2C(=O)NC(C)(C)C2=O)c1 | -16 | 7 | / | ?
O=C(C[n+]1ccccc1)Nc1nc2ccccc2s1 | 29 | 21* | -11% | 18%
CN(C)S(=O)(=O)c1cc(NC(=O)CN2CCc3ccccc32)ccc1Cl | 28 | 30* | -16% | ?
Fc1ccc(CN2CCN(c3ncccn3)CC2)cc1 | -13 | -2 | ? | /
CCCn1c(/C=C/c2ccccc2)nc2ccccc21 | 106* | 26* | 166% | -26%
CCCCCCNS(=O)(=O)c1nc2nc(C)cc(C)n2n1 | 14 | -1 | -15% | 19%
CCOc1cc(NC(C)=O)ccc1C(=O)OC | -7 | 11 | -18% | -1%
CC(=O)c1ccc(Nc2nc3ccc(C)cc3n3cnnc23)cc1 | 28 | 17* | 21% | -7%[0.00184 µM]
Clc1ccc(OCc2nnc(-c3ccccc3Br)o2)c(Cl)c1 | 83* | 39* | ? | 71%
COc1cc(OC)cc(-c2c(-c3ccc(F)cc3)c3cc(-c4cnc(OC)nc4)ccc3n2C)c1 | / | / | 4.7µM* | 4.1µM*
CC(=O)n1cc([C@@H]2C=C(C(=O)Nc3ccccc3)O[C@H](OCCCCO)C2)c2ccccc21 | 24* | 12 | ? | ?
CCNc1nc(C23CC4CC(CC(C4)C2)C3)cs1 | 31 | 8 | 99% | ?
SMILES | Shiga toxin inh | Cycloheximide cs | Pf growth 96h | Pf growth 48h
Cc1ccc(C(=O)NCCS(=O)(=O)N2CCN(c3ccccc3F)CC2)cc1[N+](=O)[O-] | -7 | -1 | 5% | 5%
COC(=O)[C@@]12CCCCN1[C@H](c1ccc(-c3ccc4c(c3)OCO4)c(OC)c1)[C@@H]1C(=O)N(C)C(=O)[C@@H]12 | / | / | 13µM* | 5.2µM*
COc1c(Br)cc(/C=N/n2c(-c3ccccc3)n[nH]c2=S)c(O)c1Br | -2 | -1 | ? | 2%
COc1ccc2c(c1OC)C(=O)OC2N1C(=O)CC[C@H]1C(=O)Nc1ccc2c(c1)OCO2 (stereo partly specified) | 24 | 12 | 22% | -10%
COc1ccccc1CNC(=O)CCCN1C(=O)COc2ccc(C)cc21 | 1 | 8 | 9.3µM* | -19%
O=C(NCC1CCN(C(=O)c2c(F)c(F)c(F)c(F)c2F)CC1)c1c(F)c(F)c(F)c(F)c1F | -16 | 11 | ? | -8%
Cc1ccccc1/C=C1\OC(=O)c2ccccc21 | 40* | 20* | 30% | 15%
O=C(CSc1ncnc2nc[nH]c12)c1ccc([N+](=O)[O-])cc1 | -2 | 2 | ? | ?
Cc1ccc(C(=O)Nc2nc3ccc(S(C)(=O)=O)cc3s2)s1 | 72 | 70* | 24% | 65%
Cc1ccc(Oc2ccccc2NC(=O)C2=COCCO2)cc1 | / | / | -12% | ?
